# Unmarked numbers belong to inactive results. Results filed as inconclusive are left out. Entries that show only a call come without a potency. Active and inactive are the calls of the source. Unless noted, calls come from the whole dose curve.
# Columns and labels:
# [1] = molecular target: Acetylcholinesterase (Homo sapiens) (UniProt P22303); assay: Acetylcholinesterase (AChE) small molecule antagonists: colormetric cell-based qHTS assay (AID 1347395); note: nearly all actives have a fitted effect of over 30% in size
# Outline: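 AChE inhibition read colorimetrically via DTNB–thiocholine in SH-SY5Y cells. Compound 30 min, substrate 90 min, both 37 C.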
# [2] = molecular target: Acetylcholinesterase (Homo sapiens) (UniProt P22303); assay: Acetylcholinesterase (AChE) small molecule antagonists: enzyme-based qHTS assay (AID 1347397); details: Potency: AChE enzyme activity inhibition; outcome: AChE enzyme activity inhibition; note: nearly all actives have a fitted effect of over 55% in size
# Outline: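 Human recombinant acetylcholinesterase; substrate acetylthiocholine; thiocholine quantified with DTNB (colorimetric). Compound preincubation 30 min RT; reaction 10 min RT.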
# [3] = molecular target: Acetylcholinesterase (Homo sapiens) (UniProt P22303); assay: Acetylcholinesterase (AChE) small molecule antagonists: enzyme-based qHTS assay with human liver microsomes (AID 1347399); details: Potency: qHTS inhibition; outcome: qHTS inhibition; note: nearly all actives have a fitted effect of over 60% in size
# Outline: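 Recombinant human AChE (50 mU/mL in the enzyme mix) and human liver microsomes (0.25 mg/mL final) were preincubated with compound and NADPH (0.25 mg/mL final) for 30 min at 37 C. Acetylthiocholine/DTNB was then added; thiocholine was read colorimetrically after 10 min at room temperature.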
# [4] = molecular target: Acetylcholinesterase (Homo sapiens) (UniProt P22303); assay: Acetylcholinesterase (AChE) small molecule antagonists: fluorescence cell-based qHTS assay (AID 1347398); details: Potency: AChE activity; outcome: AChE activity; note: nearly all actives have a fitted effect of over 50% in size
# Outline: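 Thiocholine generated from acetylthiocholine by SH-SY5Y cell AChE is detected with Thiolite Green (Ex/Em 490/520 nm) after 40 min at room temperature, following 30 min compound pretreatment at 37 C.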
# [5] = qHTS assay for small molecules that induce genotoxicity in human embryonic kidney cells expressing luciferase-tagged ATAD5 (AID 651632; active = well fitted curve in the direction sought with a large enough effect in the repeat runs; an effect the other way counts as inactive or inconclusive; note: nearly all actives have a fitted effect of over 15% in size)
# Outline: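 Reporter cells (HEK293T) express luciferase-tagged ATAD5, a protein that accumulates after DNA damage. Treat 16 hr at 37C/5% CO2, add Amplite, wait 30 min at RT, and read luminescence.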
# [6] = qHTS assay for small molecule agonists of the p53 signaling pathway - cell viability (AID 651633); note: potency is the fitted concentration of half-maximal effect; nearly all actives have a fitted effect of over 30% in size
# Outline: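 p53RE-bla cells, seeded at 4,000 per well and rested 5 h at 37 C/5% CO2, received compounds in DMSO for 16 h at 37 C. CellTiter-Glo was then added, and luminescence was read after 30 min at room temperature to gauge cytotoxicity.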
# [7] = qHTS assay for small molecules that induce genotoxicity in human embryonic kidney cells expressing luciferase-tagged ATAD5 - cell viability (AID 651634); note: potency is the fitted concentration of half-maximal effect; nearly all actives have a fitted effect of over 25% in size
# Outline: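 Seeding of 2,000 HEK293T ATAD5-luciferase cells per well preceded pin-tool compound transfer. Plates sat 15.5 hr at 37C under 5% CO2, then fluorescence was read after 30 min with CellTiter-Fluor.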
# [8] = qHTS assay for small molecule disruptors of the mitochondrial membrane potential (AID 720635; active = well fitted curve in the direction sought with a large enough effect in the repeat runs; an effect the other way counts as inactive or inconclusive; note: potency is the fitted concentration of half-maximal effect)
# Outline: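 HepG2 cells (2,000/well) attached overnight at 37C, then took compound for 1 hr at 37C, 5% CO2. Mito-MPS dye was added for 30 min; fluorescence was read at 490/535 nm (monomers) and 540/590 nm (aggregates).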
# [9] = qHTS assay to test for compound auto fluorescence at 590 nm (red) in HepG2 cells (AID 720674; active = well fitted curve in the direction sought with a large enough effect in the repeat runs; an effect the other way counts as inactive or inconclusive)
# Outline: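 Rose Bengal sodium served as the red fluorophore standard. HepG2 monolayers (overnight attachment, MEM with 10% FBS) were exposed to test compounds for 1 hr at 37 C and read at Ex 540/Em 590 nm.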
# [10] = qHTS assay to test for compound auto fluorescence at 535 nm (green) in HepG2 cells (AID 720675; active = well fitted curve in the direction sought with a large enough effect in the repeat runs; an effect the other way counts as inactive or inconclusive)
# [11] = qHTS assay to test for compound auto fluorescence at 460 nm (blue) in HEK293 cells (AID 720678; active = well fitted curve in the direction sought with a large enough effect in the repeat runs; an effect the other way counts as inactive or inconclusive)
# Outline: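 After cell attachment (4-5 hr, 37C), compounds were pinned onto HEK293 monolayers in 10% dialyzed FBS medium. The blue channel (405/460 nm) was read following overnight culture. Equivalency was calculated against triamterene.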
# [12] = qHTS assay to test for compound auto fluorescence at 590 nm (red) in HEK293 cells (AID 720679; active = well fitted curve in the direction sought with a large enough effect in the repeat runs; an effect the other way counts as inactive or inconclusive)
# Outline: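 Plates of HEK293 cells (10% dialyzed FBS) are treated with 23 nL compound or DMSO vehicle after a 4-5 hr attachment period, incubated overnight at 37C, and read for red fluorescence at 540/590nm.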
# [13] = qHTS assay to test for compound auto fluorescence at 535 nm (green) in HEK293 cells (AID 720680; active = well fitted curve in the direction sought with a large enough effect in the repeat runs; an effect the other way counts as inactive or inconclusive)
# [14] = qHTS assay to test for compound auto fluorescence at 460 nm (blue) in HEK293 cell free culture (AID 720681; active = well fitted curve in the direction sought with a large enough effect in the repeat runs; an effect the other way counts as inactive or inconclusive)
# Outline: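 Test compounds were pinned into cell-free culture medium (DMEM with 10% FBS) and fluorescence was read directly at Ex/Em 405/460 nm. Signals were expressed as fluorescence equivalents of triamterene, with DMSO vehicle as control.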
# [15] = qHTS assay to test for compound auto fluorescence at 590 nm (red) in HEK293 cell free culture (AID 720683; active = well fitted curve in the direction sought with a large enough effect in the repeat runs; an effect the other way counts as inactive or inconclusive)
# Outline: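 Tox21 10K library compounds were pinned into cell-free DMEM with 10% FBS and fluorescence was read at excitation 540 nm. Activity is expressed as Rose Bengal sodium equivalency.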
# [16] = qHTS assay to test for compound auto fluorescence at 460 nm (blue) in HepG2 cell free culture (AID 720685; active = well fitted curve in the direction sought with a large enough effect in the repeat runs; an effect the other way counts as inactive or inconclusive)
# Outline: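 Compound (23 nL) or DMSO pinned into cell-free MEM with 10% FBS; blue fluorescence read at 405/460 nm excitation/emission, expressed as auto-fluorescence equivalency to triamterene.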
# [17] = qHTS assay to test for compound auto fluorescence at 535 nm (green) in HepG2 cell free culture (AID 720686; active = well fitted curve in the direction sought with a large enough effect in the repeat runs; an effect the other way counts as inactive or inconclusive)
# [18] = qHTS assay to test for compound auto fluorescence at 460 nm (blue) in HepG2 cells (AID 720687; active = well fitted curve in the direction sought with a large enough effect in the repeat runs; an effect the other way counts as inactive or inconclusive)
# Outline: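 Cells (2,000/well in MEM with 10% FBS) attached overnight at 37 C, then were exposed to compound or DMSO for 1 hr at 37 C, 5% CO2. Fluorescence read at Ex/Em 405/460 nm, expressed as triamterene-equivalent signal.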
# [19] = qHTS assay to identify small molecule antagonists of the glucocorticoid receptor (GR) signaling pathway - cell viability counter screen (AID 720693; active = well fitted curve in the direction sought with a large enough effect in the repeat runs; an effect the other way counts as inactive or inconclusive; note: potency is the fitted concentration of half-maximal effect; nearly all actives have a fitted effect of over 55% in size)
# [20] = qHTS assay for identifying genotoxic compounds that show differential cytotoxicity against isogenic chicken DT40 cell lines with known DNA damage response pathways - wild type cell line (AID 743012; active = well fitted curve in the direction sought with a large enough effect in the repeat runs; an effect the other way counts as inactive or inconclusive; note: potency is the fitted concentration of half-maximal effect; nearly all actives have a fitted effect of over 60% in size)
# Outline: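 Using parental DT40 (300 cells/well), compounds delivered in DMSO incubate 40 h at 37 C/5% CO2. CellTiter-Glo reagent then stands 30 min at room temperature, and luminescence gives cell viability.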
# [21] = qHTS assay for identifying genotoxic compounds that show differential cytotoxicity against isogenic chicken DT40 cell lines with known DNA damage response pathways - Rev3 mutant cell line (AID 743014; active = well fitted curve in the direction sought with a large enough effect in the repeat runs; an effect the other way counts as inactive or inconclusive; note: potency is the fitted concentration of half-maximal effect; nearly all actives have a fitted effect of over 55% in size)
# [22] = qHTS assay for identifying genotoxic compounds that show differential cytotoxicity against isogenic chicken DT40 cell lines with known DNA damage response pathways - Rad54/Ku70 mutant cell line (AID 743015; active = well fitted curve in the direction sought with a large enough effect in the repeat runs; an effect the other way counts as inactive or inconclusive; note: potency is the fitted concentration of half-maximal effect; nearly all actives have a fitted effect of over 60% in size)
# [23] = qHTS assay to identify small molecule antagonists of the androgen receptor (AR) signaling pathway - cell viability counter screen (AID 743033; active = well fitted curve in the direction sought with a large enough effect in the repeat runs; an effect the other way counts as inactive or inconclusive; note: potency is the fitted concentration of half-maximal effect; nearly all actives have a fitted effect of over 45% in size)
# [24] = molecular target: Androgen receptor (Homo sapiens) (UniProt P10275); assay: qHTS assay to identify small molecule antagonists of the androgen receptor (AR) signaling pathway (AID 743035; active = well fitted inhibition curve with a large enough effect in the signal ratio in the repeat runs, not every such curve was filed as active; the % refers to the signal ratio; note: potency is the fitted concentration of half-maximal effect)
# Outline: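 Using qHTS, AR-UAS-bla GripTite HEK293 cells received compound, then R1881, and were cultured 16 h at 37C/5% CO2 before a 2 h room-temperature LiveBLAzer B/G FRET substrate step and fluorescence measurement.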
# [25] = qHTS assay to identify small molecule antagonists of the thyroid receptor (TR) signaling pathway - cell viability counter screen (AID 743064; active = well fitted curve in the direction sought with a large enough effect in the repeat runs; an effect the other way counts as inactive or inconclusive; note: nearly all actives have a fitted effect of over 50% in size)
# Outline: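 In rat pituitary GH3.TRE-Luc reporter cells co-exposed to compound and 1 nM T3 for 23.5 h, cytotoxicity was assessed with CellTiter-Fluor in the same wells, read by fluorescence.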
# [26] = qHTS assay to identify small molecule antagonists of the thyroid receptor (TR) signaling pathway (AID 743065; active = well fitted curve in the direction sought with a large enough effect in the repeat runs; an effect the other way counts as inactive or inconclusive; note: series mostly up to about 70 µM; nearly all actives have a fitted effect of over 55% in size)
# Outline: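 GH3.TRE-Luc rat pituitary cells carrying two TR response elements driving luciferase were plated for 4 h, given compound plus 1 nM T3 (final), and incubated 23.5 h at 37 C. ONE-Glo luminescence measured reporter inhibition; CellTiter-Fluor fluorescence tracked cytotoxicity.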
# [27] = system: thyroid hormone receptor (rat, GH3 cells); assay: qHTS assay to identify small molecule agonists of the thyroid receptor (TR) signaling pathway (AID 743066)
# [28] = qHTS assay to identify small molecule antagonists of the estrogen receptor alpha (ER-alpha) signaling pathway using the BG1 cell line - cell viability counter screen (AID 743081; active = well fitted curve in the direction sought with a large enough effect in the repeat runs; an effect the other way counts as inactive or inconclusive;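 note: compound given together with 17beta-estradiol as the ER stimulus; series mostly up to about 70 µM; nearly all actives have a fitted effect of over 45% in size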)
# [29] = molecular target: Aromatase (Homo sapiens) (UniProt P11511); assay: qHTS assay to identify aromatase inhibitors (AID 743083; active = well fitted curve in the direction sought with a large enough effect in the repeat runs; an effect the other way counts as inactive or inconclusive)
# [30] = qHTS assay to identify aromatase inhibitors - cell viability counter screen (AID 743084; active = well fitted curve in the direction sought with a large enough effect in the repeat runs; an effect the other way counts as inactive or inconclusive)
# [31] = qHTS assay to identify small molecule that activate the aryl hydrocarbon receptor (AhR) signaling pathway - cell viability counter screen (AID 743086; active = well fitted curve in the direction sought with a large enough effect in the repeat runs; an effect the other way counts as inactive or inconclusive;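 note: HepG2 liver cells carrying the AhR DRE luciferase reporter; series mostly up to about 70 µM; nearly all actives have a fitted effect of over 45% in size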)
# Outline: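 HepG2-AhR-luc (HG2L7.5c1) cells, 4000/well, were preincubated 5 h at 37C, exposed to compound in qHTS format for 24 hr at 37C, then given CellTiter-Fluor for 30 min; viability was read as fluorescence in the reporter wells.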
# Acetylcholinesterase (Homo sapiens), sequence (P22303 whole entry, looked up): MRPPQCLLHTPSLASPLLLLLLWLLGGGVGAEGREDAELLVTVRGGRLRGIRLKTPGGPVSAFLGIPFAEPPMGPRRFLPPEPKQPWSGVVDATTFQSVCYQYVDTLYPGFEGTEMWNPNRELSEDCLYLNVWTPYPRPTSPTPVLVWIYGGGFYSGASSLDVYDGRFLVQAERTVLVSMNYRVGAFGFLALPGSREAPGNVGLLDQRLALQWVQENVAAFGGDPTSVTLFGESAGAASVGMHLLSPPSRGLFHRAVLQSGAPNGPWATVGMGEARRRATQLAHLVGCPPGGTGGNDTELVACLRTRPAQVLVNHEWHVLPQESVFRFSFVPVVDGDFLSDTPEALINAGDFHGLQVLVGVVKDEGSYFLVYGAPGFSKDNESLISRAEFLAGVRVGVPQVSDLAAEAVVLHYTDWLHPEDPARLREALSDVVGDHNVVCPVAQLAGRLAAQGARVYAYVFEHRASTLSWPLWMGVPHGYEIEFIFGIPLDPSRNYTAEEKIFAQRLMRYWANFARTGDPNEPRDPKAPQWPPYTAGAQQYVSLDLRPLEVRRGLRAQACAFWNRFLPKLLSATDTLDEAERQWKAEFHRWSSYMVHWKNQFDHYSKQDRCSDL
# Androgen receptor (Homo sapiens), sequence (P10275 whole entry, looked up): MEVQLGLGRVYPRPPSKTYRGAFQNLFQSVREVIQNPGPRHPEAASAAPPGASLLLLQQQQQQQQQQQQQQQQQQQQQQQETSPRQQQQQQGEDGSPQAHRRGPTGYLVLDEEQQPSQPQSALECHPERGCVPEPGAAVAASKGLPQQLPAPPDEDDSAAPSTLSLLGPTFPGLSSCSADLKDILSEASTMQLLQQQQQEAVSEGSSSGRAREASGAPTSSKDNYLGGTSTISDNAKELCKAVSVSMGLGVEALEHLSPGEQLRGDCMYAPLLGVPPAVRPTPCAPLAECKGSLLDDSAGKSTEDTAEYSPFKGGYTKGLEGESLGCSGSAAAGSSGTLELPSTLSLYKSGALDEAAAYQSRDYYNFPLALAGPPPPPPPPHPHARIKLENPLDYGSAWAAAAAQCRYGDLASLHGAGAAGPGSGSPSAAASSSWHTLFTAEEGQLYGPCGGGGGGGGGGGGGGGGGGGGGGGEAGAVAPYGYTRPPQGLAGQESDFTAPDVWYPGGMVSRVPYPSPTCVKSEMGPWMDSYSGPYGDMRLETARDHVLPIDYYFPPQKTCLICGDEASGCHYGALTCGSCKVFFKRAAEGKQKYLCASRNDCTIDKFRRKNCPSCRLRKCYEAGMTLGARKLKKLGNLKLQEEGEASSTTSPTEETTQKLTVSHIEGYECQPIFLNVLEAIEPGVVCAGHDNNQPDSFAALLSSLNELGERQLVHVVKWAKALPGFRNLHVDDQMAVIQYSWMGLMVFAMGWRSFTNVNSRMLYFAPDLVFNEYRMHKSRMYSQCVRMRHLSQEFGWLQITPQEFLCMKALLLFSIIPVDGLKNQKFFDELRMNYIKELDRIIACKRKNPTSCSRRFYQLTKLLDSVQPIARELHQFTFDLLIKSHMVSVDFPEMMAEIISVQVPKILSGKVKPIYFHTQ
# Aromatase (Homo sapiens), sequence (P11511 whole entry, looked up): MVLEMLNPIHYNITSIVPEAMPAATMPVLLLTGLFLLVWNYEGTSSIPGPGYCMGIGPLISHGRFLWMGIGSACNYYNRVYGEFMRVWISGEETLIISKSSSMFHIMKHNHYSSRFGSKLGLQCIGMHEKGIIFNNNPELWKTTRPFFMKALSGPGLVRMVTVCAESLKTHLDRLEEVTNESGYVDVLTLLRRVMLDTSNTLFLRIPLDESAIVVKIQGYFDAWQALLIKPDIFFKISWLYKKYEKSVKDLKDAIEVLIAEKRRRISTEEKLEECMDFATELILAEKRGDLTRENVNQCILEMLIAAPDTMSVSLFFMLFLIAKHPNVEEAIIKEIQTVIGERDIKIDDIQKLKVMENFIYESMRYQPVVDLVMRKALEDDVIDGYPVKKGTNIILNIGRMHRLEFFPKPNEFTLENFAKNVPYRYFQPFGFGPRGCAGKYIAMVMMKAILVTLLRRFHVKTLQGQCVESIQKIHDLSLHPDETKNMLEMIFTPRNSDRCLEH
compound,measurement,setting,value
Cc1oc(-c2ccccc2)nc1CCC(=O)c1ccc(CC2SC(=O)NC2=O)cc1 (stereo not given),Potency,[1],inactive
same,Potency,[2],inactive
same,Potency,[3],inactive
O=C(/C=C/c1ccccc1)OCCCc1ccccc1,Potency,[1],inactive
same,Potency,[2],inactive
same,Potency,[3],inactive
c1ccc(Cc2ccccc2)cc1,Potency,[1],inactive
same,Potency,[2],inactive
same,Potency,[3],inactive
NCCNCCO,Potency,[1],inactive
same,Potency,[2],inactive
same,Potency,[3],inactive
CC(C)=CCC/C(C)=C/CC/C(C)=C/CO,Potency,[1],inactive
same,Potency,[2],inactive
same,Potency,[3],inactive
CCCC/C=C/C=C\C=O,Potency,[1],inactive
same,Potency,[2],inactive
same,Potency,[3],inactive
c1coc(CNc2ncnc3nc[nH]c23)c1,Potency,[1],inactive
same,Potency,[4],inactive
CC(O)(P(=O)(O)O)P(=O)(O)O,Potency,[1],inactive
same,Potency,[2],inactive
same,Potency,[3],inactive
C[C@](N)(Cc1ccc(O)cc1)C(=O)O,"activity, negative = inhibition",[1],-0.0506% [at 10.5 µM]
same,"activity change, negative = inhibition",[2],0.139% [at 10.5 µM]
same,"activity change, negative = inhibition",[3],-2.1% [at 10.5 µM]
Nc1ccncc1N,Potency,[2],inactive
Cc1ccc(C)o1,Potency,[2],inactive
CC(=O)O[C@H]1C[C@H](O[C@H]2[C@@H](O)C[C@H](O[C@H]3[C@@H](O)C[C@H](O[C@H]4CC[C@@]5(C)[C@H](CC[C@@H]6[C@@H]5C[C@@H](O)[C@]5(C)[C@@H](C7=CC(=O)OC7)CC[C@]65O)C4)O[C@@H]3C)O[C@@H]2C)O[C@H](C)[C@H]1O[C@@H]1O[C@H](CO)[C@@H](O)[C@H](O)[C@H]1O,Potency,[5],inactive
same,Potency,[6],133 nM (active)
same,Potency,[7],168 nM (active)
same,Potency,[8],750 nM (active)
same,outcome,[9],inactive
same,Potency,[10],inactive
same,Potency,[11],inactive
same,outcome,[12],inactive
same,Potency,[13],inactive
same,Potency,[14],inactive
same,outcome,[15],inactive
same,Potency,[16],inactive
same,Potency,[17],inactive
same,Potency,[18],inactive
same,Potency,[19],674 nM (active)
same,Potency,[20],750 nM (active)
same,Potency,[21],750 nM (active)
same,Potency,[22],668 nM (active)
same,Potency,[23],75.6 nM (active)
same,Potency,[24],301 nM (active)
same,Potency,[25],inactive
same,Potency,[26],inactive
same,Potency,[27],inactive
same,Potency,[28],inactive
same,Potency,[29],inactive
same,Potency,[30],inactive
same,Potency,[31],inactive
